HT1080 IDH1KD tx – qHTS for induction of synthetic lethality in tumor cells producing 2HG: qHTS for the HT-1080-IDH1KD cell line | HT-1080 IDH1 knockdown viability, ATP luminescence, 48 h | Potency, µM (highest dose often 46.1 µM), actives largely listed as cytotoxic | actives 2% (n = 360,000)
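Knockdown cells (IDH1KD HT-1080) received compounds 2 h after plating at 750 cells/well and were kept 48 h at 37 °C in 5% FBS RPMI. A CellTiter-Glo luminescence read gave % activity for curve fitting.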
KB-V1 MDR tox – qHTS assay for MDR1-selective chemotherapeutics: Primary screen using the drug-selected MDR subline cells KB-V1; KB-V1 MDR cells viability, CellTiter-Glo, 72 h; Potency, µM (top dose mostly 46.1 µM), most hits filed as cytotoxic; actives 3.4% (n = 400,000); note: nearly all actives have a fitted effect of over 60% in size
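Following 72 h at 37 degrees C with compound, KB-V1 cell viability was read by CellTiter-Glo luminescence, medium being phenol-red-free DMEM plus 10% FBS; concentration-response parameters came from normalized, curve-fitted qHTS data.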
HT1080-NT tox – qHTS for induction of synthetic lethality in tumor cells producing 2HG: qHTS for the HT-1080-NT fibrosarcoma cell line. Potency, µM (doses to about 46.1 µM), usual class: cytotoxic. HT-1080-NT fibrosarcoma viability, CellTiter-Glo ATP luminescence, 48 h. actives 1.6% (n = 360,000);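 note: NT is the 2HG producing partner of a matched IDH1 knockdown line; nearly all actives have a fitted effect of over 55% in size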
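Toxicity toward the 2HG-producing NT line was scored as %Activity, normalised to DMSO and no-cell wells, from CellTiter-Glo luminescence after 48 hours' treatment.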
KB-3-1 tox – qHTS assay for MDR1-selective chemotherapeutics: Primary screen using the parental adenocarcinoma cell KB-3-1. actives 1.4% (n = 400,000). Potency, µM (top dose mostly 46.1 µM), most hits filed as cytotoxic. AID 1347075, 2019. KB-3-1 viability, CellTiter-Glo ATP luminescence, 72 h; note: nearly all actives have a fitted effect of over 60% in size
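Cytotoxicity measured as CellTiter-Glo luminescence after 72 h at 37 C. Compound titrations were pinned onto drug-naive KB-3-1 parental adenocarcinoma cells grown in DMEM with 10% FBS, and normalized data fitted to concentration-response curves.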
Hits are given with their value. An excerpt weighted towards active compounds, which were near 5.7% of everything screened. Calls come from the whole dose curve; as a rule, active = well fitted curve in the direction sought with a large enough effect; inconclusive = small, poorly fitted or top-dose-only effect, or another doubt; inactive = no such curve, though single readings can be large; an effect the other way counts as inactive or inconclusive.

`COc1ccc(-n2c(=O)c3c4c(sc3n(CC(=O)NCc3ccco3)c2=O)CCC4)c(OC)c1` gave HT1080 IDH1KD tx inactive, KB-V1 MDR tox 16µM, HT1080-NT tox inactive and KB-3-1 tox inactive.
CCOC(=O)c1c(NC(=O)CSc2nnc(C)s2)sc2c1CCC(CC)C2 (configuration not stated) was read as HT1080 IDH1KD tx inactive, KB-V1 MDR tox 5.8µM, HT1080-NT tox inactive and KB-3-1 tox inactive.
`O=C(O)c1ccc2c(c1)S(=O)(=O)c1cc(N3CCN(c4cnccn4)CC3)ccc1C2=O` gave HT1080 IDH1KD tx inactive, KB-V1 MDR tox inactive, HT1080-NT tox inactive and KB-3-1 tox inactive.
`CCc1ccc(-n2c(=O)c3c4c(sc3n(Cc3cc(=O)n5c(C)cccc5n3)c2=O)CCC4)cc1` gave KB-V1 MDR tox inactive and KB-3-1 tox inactive.
CSc1ccc(Cn2c(C)c(C(=O)NCc3cccc(C)c3)sc2=O)cc1 was read as HT1080 IDH1KD tx inconclusive, KB-V1 MDR tox 9.2µM, HT1080-NT tox inactive and KB-3-1 tox inactive.
For COCCn1c(C)cc(C(=O)COC(=O)c2ccccc2Br)c1C the results were HT1080 IDH1KD tx inactive, KB-V1 MDR tox inactive, HT1080-NT tox inactive and KB-3-1 tox inactive.
`CCOc1c(Br)cc(C2C=C(C(=O)O)Nc3ncnn32)cc1OC` (configuration not stated) gave KB-V1 MDR tox inconclusive and KB-3-1 tox inactive.
Cc1[nH][nH]c(=O)c1C(c1c(C)[nH][nH]c1=O)c1cn(Cc2cccc3ccccc23)c2ccccc12 was read as HT1080 IDH1KD tx inconclusive, KB-V1 MDR tox 21µM, HT1080-NT tox inconclusive and KB-3-1 tox inconclusive.
Screening CCOc1ccc(-n2c(-c3ccccc3)c[n+]3c2CCCCC3)cc1 returned HT1080 IDH1KD tx 13µM, KB-V1 MDR tox inconclusive, HT1080-NT tox inconclusive and KB-3-1 tox 10µM.
Screening Cc1ccccc1-c1nc(CN2CCC(C(=O)NC3CCCCC3)CC2)c(C)o1 returned HT1080 IDH1KD tx inactive, KB-V1 MDR tox inactive, HT1080-NT tox inactive and KB-3-1 tox inactive.
Screening Cc1cc(C)nc(NS(=O)(=O)c2ccc(NC(=O)COc3ccccc3F)cc2)n1 returned HT1080 IDH1KD tx inactive, KB-V1 MDR tox inactive, HT1080-NT tox inactive and KB-3-1 tox inactive.
`COc1c(-c2ccc(O)cc2)oc2cc(O)cc(O)c2c1=O` gave HT1080 IDH1KD tx inactive, KB-V1 MDR tox inactive, HT1080-NT tox inactive and KB-3-1 tox inactive.
CSc1ccc(-c2nc3cnccn3c2Nc2ccc3c(c2)OCO3)cc1 was read as HT1080 IDH1KD tx inconclusive, KB-V1 MDR tox 23µM, HT1080-NT tox inconclusive and KB-3-1 tox inconclusive.
For CC(Sc1nnc(-c2ccccc2F)o1)C(=O)Nc1ccc(N2CCOCC2)cc1 (configuration not stated) the results were HT1080 IDH1KD tx inactive, KB-V1 MDR tox inactive, HT1080-NT tox inactive and KB-3-1 tox inactive.
For COc1cc(CN2CCc3nc(N4CCN(c5ncccn5)CC4)ncc3C2)cc(OC)c1OC the results were KB-V1 MDR tox 6.5µM and KB-3-1 tox inconclusive.
Screening CC(/C=N/n1c(-c2ccccn2)n[nH]c1=S)=C\c1ccccc1 returned HT1080 IDH1KD tx inactive, KB-V1 MDR tox inactive, HT1080-NT tox inactive and KB-3-1 tox inconclusive.
CCn1cc([N+](=O)[O-])c(C(=O)Nc2nc(-c3ccc(C)c(C)c3)c(C)s2)n1 was read as HT1080 IDH1KD tx 10µM, KB-V1 MDR tox inactive, HT1080-NT tox inconclusive and KB-3-1 tox inactive.
Screening NC(=S)NCc1cccnc1 returned HT1080 IDH1KD tx inactive, KB-V1 MDR tox inactive, HT1080-NT tox inactive and KB-3-1 tox inactive.
COc1cccc2c1Oc1ncccc1N(C(=O)CCC(=O)NC(C)C)C2 was read as KB-V1 MDR tox inactive and KB-3-1 tox inactive.
Screening CCc1cccc(C)c1NC(=O)C(NS(=O)(=O)c1ccc2c(c1)CCC(=O)N2)c1ccccc1 (configuration not stated) returned KB-V1 MDR tox inactive and KB-3-1 tox inactive.
`Clc1ccc(/C=C/c2nc3ccccc3[nH]2)c(Cl)c1` gave HT1080 IDH1KD tx inconclusive, KB-V1 MDR tox inconclusive, HT1080-NT tox 15µM and KB-3-1 tox inactive.
